Screening data: PubChem BioAssay, National Center for Advancing Translational Sciences (NCATS)
Most compounds without a hit are left out; they make up all but 1.4% or so of the library.
BRCA1 expr act = increases BRCA1 expression | hit rate 1.1% among 380,000 | Potency, µM (top dose mostly 46.1 µM), inactives show top-dose activation, usual class: activators | MCF7-BRCA1-FFLuc reporter, luminescence, 48 h; response scale: scaled: vehicle 0%, 10 µM genistein 100% | AID 624202; further: potency means the concentration at half of the fitted maximal effect; nearly all actives have a fitted effect of over 80% in size
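48 h compound treatment of MCF7-BRCA1-FFLuc cells (phenol-red free MEM, 37 °C), then 15 min with luciferase substrate and luminescence imaging.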
TCR act = activates T cell receptor signaling; primary human leukocytes, anti-CD3, IL-2 HTRF, 48 h; Potency, µM (series often up to 9.22 µM), inactives show top-dose activation of IL-2 secretion, hits mostly activators; 330,000 tested, under 10 active; further: % of control where 0% means no effect
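Human primary leukocytes + a-CD3 beads + cpd, 48 hr; IL-2 in supernatant by HTRF (ex 320nm / em 665nm). No co-stimulatory signal supplied.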
TSHR antagonist = human thyrotropin receptor antagonism | P16473 | TSHR-expressing cells, TSH-stimulated cAMP HTRF, 2 h; hits give low values | hit rate 0.2% among 330,000 | activity change, negative = inhibition, % at 11.5 µM;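 active means activity change below a set negative limit, meaning inhibition stronger than a set level, cut at about -70% in these data; inconclusive means activity change between two set negative limits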; further: on the % scale 0 is the no-effect control and ±100 the full control effect
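Inhibition of cAMP made by TSHR-expressing cells under TSH stimulation (4nM final, EC80; 2 h, 37 deg C) is quantified with a one-step lysis HTRF kit, anti-cAMP cryptate versus cAMP-d2.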
N370S GC = N370S glucocerebrosidase modulation, Gaucher chaperone candidate; hit rate 0.092% among 330,000; N370S GC spleen homogenate, 4MU-glucoside fluorescence; AID 2101; Potency, µM (titrated, usually from 59.4 µM), for inactives: at the highest dose activity change, negative = inhibition, hits mostly inhibitors; P04062;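 further: potency means the concentration at half of the fitted maximal effect; 0% = full enzyme activity and -100% = no enzyme basal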
GLS inhibitor = inhibitors of human glutaminase (GLS); GLS enzymatic activity, qHTS titration; Potency, µM (highest dose often 45.5 µM), for inactives: top-dose activity change, negative = inhibition, actives largely listed as inhibitors; O94925; AID 624170; hit rate 0.21% among 410,000; further: potency means the concentration at half of the fitted maximal effect; on the % scale 0 is the no-effect control and ±100 the full control effect
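Coupled fluorescence readout: glutamate oxidase/HRP/Amplex Red detect glutamate formed by hKGA from L-glutamine (1 mM solution added). Buffer 45 mM KH2PO4 pH 8.2, 0.02% Tween-20; reads at t0 and 30 min RT.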
p53 reactivator = re-activators of mutant p53; hit rate 0.063% among 320,000; AID 504706; Potency, µM (highest dose often 92.2 µM), for the others: at the top dose activity change, positive = activation, most hits filed as activators; H1299 p53-A138V BP100-luciferase reporter, luminescence, 24 h; further: potency means the concentration at half of the fitted maximal effect; % of control where 0% means no effect; nearly all actives have a fitted effect of over 45% in size
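p53-null H1299 cells stably carrying temperature-sensitive p53-A138V and a BP100-luciferase reporter were pinned with compounds (4-point, 1:5 series) and held 24 hrs at 37 deg C. Luminescence was read 10 min after detection reagent.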
Numbers without * were called inactive; ? = inconclusive; . = no result given; [ ] = remark or other dose. Unless noted, the call rests on the fitted dose curve; in most records, active means well fitted curve in the direction sought with a large enough effect; inconclusive means small, poorly fitted or top-dose-only effect, or another doubt; inactive means no such curve, though single readings can be large; an effect the other way counts as inactive or inconclusive.

SMILES | BRCA1 expr act | TCR act | TSHR antagonist | N370S GC | GLS inhibitor | p53 reactivator
Cc1ccccc1-c1cc(=O)c2ccccc2o1 | -26% | 10% | -4 | . | -1% | 9%
CCN(CC)c1c([N+](=O)[O-])c(=O)n(C)c2ccccc12 | 0% | -5% | -5 | 19% | -5% | -6%
COc1ccc(N2C(=O)c3ccccc3NC2c2ccc(OC)c(COc3ccccn3)c2)cc1 (stereo not drawn) | 6.3µM* | -2%[46.1 µM] | 7 | 16% | 0% | ?
Cc1ccc(C)c(NC(=O)c2ccc(CN3CC(=O)N4CCCCC4C3=O)cc2)c1 (stereo not drawn) | . | . | . | . | -11% | .
C/C1=C2/[N-]C(C(CC(N)=O)[C@@]2(C)CCC(=O)NCC(C)OP(=O)([O-])O[C@H]2[C@@H](O)[C@@H](n3cnc4cc(C)c(C)cc43)O[C@@H]2CO)[C@]2(C)N=C(/C(C)=C3N=C(/C=C4N=C1C(CCC(N)=O)C\4(C)C)[C@@H](CCC(N)=O)[C@]\3(C)CC(N)=O)[C@@H](CCC(N)=O)[C@]2(C)CC(N)=O.CC(=O)O.[Co] (stereo partly drawn) | . | . | . | . | -14% | .
COc1cccc(/C=C/C(=O)c2ccc[nH]2)c1 | 7.9µM* | 8% | 3 | 8% | -11% | ?
CCCC(=O)Nc1ccc(C(=O)COC(=O)C2CC2C)cc1 (stereo not drawn) | 11µM* | 3% | . | . | 10% | 34%
COc1ccc(Cl)cc1-c1nc(-c2ccc(NC(=O)c3ccncc3)cc2)no1 | -16% | -21% | . | . | 0% | .
Cc1ccn2c(NC3CCCC3)c(-c3cccs3)nc2c1 | ? | 2% | -10 | -6% | ? | 29%
NCCCN(Cc1ccccc1)c1ccc(Br)cn1 | 2% | . | . | . | . | .
CC(=O)c1ccc(NC(=O)c2ccc3nc(-c4ccco4)c(-c4ccco4)nc3c2)cc1 | -45% | -1% | -21 | -1% | 14µM* | -3%
CC(N=c1ccccn1C(=O)Nc1ccc(F)cc1)c1ccco1 (stereo not drawn) | 25% | 6% | -6 | 2% | -1% | 3%
COc1cccc(-c2csc(NC(=O)Oc3ccccc3)n2)c1 | 10µM* | -6% | 14 | -3% | -5% | ?
Cc1cc(N=NC(=O)c2ccccc2O)c2ccccc2c1O | 5.6µM* | -1% | -72* | -1% | 30% | ?
CCCCc1cc2c(cn1)=C(OC(=O)c1ccco1)C(C)(OC(=O)CC)C(=O)C=2 (stereo not drawn) | . | . | . | 4%[12.8 µM] | . | .
CN(Cc1ccccc1)c1ncnc2c1cnn2-c1ccccc1 | ? | 6% | 13 | 12% | 5% | ?
Nc1ccc(-c2nnc(-c3ccc(N)cc3)o2)cc1 | 5.6µM* | 2% | 3 | -1% | 9% | 20%
CCCCN1C(=O)C(=O)N(c2ccccc2)C1=S | 5µM* | 3%[46.1 µM] | 2 | -2% | 3% | ?
N#Cc1ccccc1Oc1ccc(S(=O)(=O)N2CCCCC2)cn1 | 10µM* | -4% | 0 | -14% | -1% | 18%
Cc1ccc(-c2cnc3cccnn23)cc1F | 20% | . | . | . | -2% | .
Oc1[nH]c2ccccc2c1N=Nc1ccccc1 | 79% | 6% | -9 | ? | 8% | 28µM*
Cc1cc(C)cc(-n2nnc3ccccc3c2=O)c1 | 0% | . | . | . | -5% | .
N/C(=N\C(=S)Nc1ccccc1)c1ccccc1 | ? | 0% | 0 | -3% | -7% | ?
O=c1[nH]c(C2CCN(S(=O)(=O)c3ccccc3)CC2)nc2c1nnn2Cc1cccc(Cl)c1 | -59% | 0% | 1 | -19% | 0% | 3%
CCCN1CCN(CCCNC(=O)Cn2nc(C)n3c(cc4cc(OC)ccc43)c2=O)CC1 | -12% | 1% | -88* | -9% | -1% | 1%
SMILES | BRCA1 expr act | TCR act | TSHR antagonist | N370S GC | GLS inhibitor | p53 reactivator
CCC(=O)NCCc1sc2nc(-c3ccc(OC)cc3)nn2c1C | 5µM* | . | . | . | 1% | .
N#C/C(=C/c1ccccc1)C(=O)NCc1ccccc1 | -8% | 0% | -7 | -15% | 2% | -1%
Cc1ccc(C(=O)NCC(=O)NC23CC4CC(CC(C4)C2)C3)cc1 | 6.3µM* | 2% | -3 | 9% | 0% | 11%
COC(=O)c1ccc(COC(=O)CNC(=O)c2ccc(OC)cc2)cc1 | 5µM* | . | -5 | . | -5% | ?
O=C(Cn1cnc2ccccc2c1=O)c1ccccc1 | 78% | -8%[46.1 µM] | 2 | 3% | -6% | 13%
CCOC(=O)c1c(C)[nH]c(C)c1S(=O)(=O)N(C)CC(=O)N1CCN(c2cccc(Cl)c2)CC1 | . | . | . | . | 6% | .
